The panel holds about 79,000 compounds, 15% with a hit somewhere; the sample as a whole holds those more often. Rule as the data show it: active = growth inhibition above about 70%; inactive = the rest.
Assays:
[1] = NCI Yeast Anticancer Drug Screen. Data for the rad50 strain (AID 155);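 also: 0% = growth of vehicle-only cultures of the same strain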; details: S. cerevisiae rad50 strain growth inhibition; at 50.0 µM; hits give high values
Outline: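 Vehicle-treated cultures provide the reference for the growth inhibition reported for compound-exposed, repair-deficient yeast.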

[2] = NCI Yeast Anticancer Drug Screen. Data for the mec2-1 strain (AID 157); details: S. cerevisiae mec2-1 strain, at 50.0 µM, hits give high values
Outline: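 Readout is yeast growth inhibition, normalised to vehicle-treated controls, in the mec2-1 strain exposed to compound.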

[3] = NCI Yeast Anticancer Drug Screen. Data for the sgs1 mgt1 strain (AID 161);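 also: 0% = growth of cultures given vehicle only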; details: S. cerevisiae sgs1 mgt1 strain, at 50.0 µM, hits give high values
Outline: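 Growth of a repair-deficient yeast mutant was monitored after compound treatment and expressed as inhibition relative to vehicle-treated cultures.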

[4] = NCI Yeast Anticancer Drug Screen. Data for the cln2 rad14 strain (AID 165);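 also: 0% = growth equal to vehicle treated cultures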; details: S. cerevisiae cln2 rad14 strain, at 50.0 µM, hits give high values
Outline: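 Relative to vehicle controls, growth inhibition of compound-treated cln2 rad14 yeast was recorded.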

[5] = NCI Yeast Anticancer Drug Screen. Data for the bub3 strain (AID 167); details: S. cerevisiae bub3 mutant strain, at 50.0 µM, hits give high values
Outline: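 Mutant yeast screening strain plus compound; vehicle-treated cultures serve as the 0% inhibition reference.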

[6] = NCI Yeast Anticancer Drug Screen. Data for the mlh1 rad18 strain (AID 175); details: S. cerevisiae mlh1 rad18 strain growth inhibition; at 50.0 µM; hits give high values
Outline: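 Test agents were incubated with a yeast strain of defined genotype (DNA damage repair defect). Inhibition of growth was derived by comparison with vehicle-exposed cultures.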

Measured: growth inhibition

COc1cc(C(=O)O)c(O)c(C(C)(C)C)c1
inactive: [1] 19.4% | [2] 4.25% | [3] 17.9% | [4] -2.45% | [5] 5.4% | [6] 8.5%

Nc1ccccc1SC1CC(=O)N(c2ccc(Cl)c(Cl)c2)C1=O (configuration not stated)
inactive: [1] -2.05% | [2] -21.6% | [3] 4.7% | [4] -15.9% | [5] 1.15% | [6] -5.4%

C=CCC(OC(C)=O)c1ccc(C(C)C)cc1 (configuration not stated)
inactive: [1] 4% | [2] 0.9% | [3] -23.4% | [4] -55.1% | [5] -0.5% | [6] 5.45%

O=C1NCC2CCCC1C2 (configuration not stated)
inactive: [1] 6.5% | [2] -8.15% | [3] -9.3% | [4] -40.9% | [5] -13.4% | [6] 1.7%

C=CC(C)(C)n1cc(C2=C(O)C(=O)C(c3cn(C(C)(C)C=C)c4ccccc34)=C(O)C2=O)c2ccccc21
inactive: [1] -1.6% | [2] -26.6% | [3] -2.3% | [4] 4.7% | [5] -18.8% | [6] -13.4%

C=C(C)COc1ccc(C(C)(C)C)cc1
inactive: [1] 18.1% | [2] 16.7% | [3] 11.1% | [4] 8.1% | [5] 17.6% | [6] 12%

Cn1/c(=N\N=C\c2ccccc2OCCO)sc2ccccc21
inactive: [1] -2.7% | [2] 17.9% | [3] 18.8% | [4] 9.7% | [5] 26.4% | [6] 4.3%

COC(=O)c1cccc([N+](=O)[O-])c1
inactive: [1] -11.3% | [2] -5.7% | [3] -4.7% | [4] -31.3% | [5] -0.4% | [6] -9.9%

Cc1cccc(-[n+]2noc(N)n2)c1
inactive: [1] 29.1% | [2] 22.2% | [3] 2.25% | [4] -3.35% | [5] 1.95% | [6] 40.6%

CCCCNc1ccc(-c2ccc(NCCCC)cc2)cc1
inactive: [1] 31.9% | [2] 4.3% | [3] -3.8% | [4] -36.1% | [5] -5.3% | [6] 59.5%

CNc1ccccc1C(N)=O
inactive: [1] -21.5% | [2] -28.6% | [3] -10.3% | [4] 11.7% | [5] -7.85% | [6] -6.5%

Cc1ccc2[nH]c3ccccc3c2c1
inactive: [1] 26.1% | [2] 14.6% | [3] 22.9% | [4] -14.8% | [5] 15% | [6] 31.1%

CC1CCC(C)(C)c2ccccc21 (configuration not stated)
inactive: [1] 2.65% | [2] -7.25% | [3] -2.5% | [4] -2.5% | [5] -7.75% | [6] 2.3%

O=c1nc(Nc2cccc(Cl)c2)oc2cc(Cl)oc(=O)c12
inactive: [1] 32.5% | [2] 26% | [3] 51.8% | [4] 19.6% | [5] 36.5% | [6] 42.6%

NNc1ncnc2nc[nH]c12
inactive: [1] -20.4% | [2] -9.65% | [3] -14.3% | [4] -44.7% | [5] -15.9% | [6] -19.4%

CC(=O)CSc1ncnc2nc[nH]c12
inactive: [1] 0.1% | [2] 2.8% | [3] -0.5% | [4] -5.5% | [5] 5.85% | [6] -5.3%

CC(C)c1ccc(C(=O)OCCCl)cc1
inactive: [1] 29.7% | [2] 9% | [3] 6.6% | [4] -3.05% | [5] -4.2% | [6] 23.8%

C[n+]1cc2cc3c(cc2c2ccccc21)OCO3
inactive: [1] 23.5% | [2] 35% | [3] 30% | [4] 13.1% | [5] 26.9% | [6] 39.5%

O=C(O)c1ccccc1Cc1ccc2c(c1)CCCC2
inactive: [1] 17.4% | [2] 12.2% | [3] -4.6% | [4] -28.9% | [5] 25.7% | [6] 47.3%

O=C(OC1CCCC1)c1ccccc1Cl
inactive: [1] 23.9% | [2] 8.75% | [3] 3.75% | [4] -21.7% | [5] -2.3% | [6] 23.2%

Cc1ccc(O)c(N)c1
inactive: [1] 2.1% | [2] -12.5% | [3] -20.3% | [4] 2.35% | [5] -9.6% | [6] 0.95%

CCC(=O)Oc1c(C)cc(O)c2ccccc12
inactive: [1] 8.95% | [2] -49.6% | [3] 18.7% | [4] 52.9% | [5] 35.2% | [6] 27.7%
